Inconclusive results are not listed. The source made the active and inactive calls. How the source made its calls, unless noted: active means hit-call score of the fitted dose curve at least 0.9, where 1 is the maximum; inconclusive means response in the unintended direction; inactive means score below 0.9.

In the first assay the target is Bile acid receptor (Homo sapiens) (UniProt Q96RI1). As to the kind of experiment: OT_FXR_FXRSRC1_0480: Odyssey Thera (OT) 8-hour HEK293T Protein-Complementation Assay for Farnesoid X receptor/SRC-1 Co-activator (AID 2283383).
Sequence of Bile acid receptor (Homo sapiens) (Q96RI1 whole entry, looked up): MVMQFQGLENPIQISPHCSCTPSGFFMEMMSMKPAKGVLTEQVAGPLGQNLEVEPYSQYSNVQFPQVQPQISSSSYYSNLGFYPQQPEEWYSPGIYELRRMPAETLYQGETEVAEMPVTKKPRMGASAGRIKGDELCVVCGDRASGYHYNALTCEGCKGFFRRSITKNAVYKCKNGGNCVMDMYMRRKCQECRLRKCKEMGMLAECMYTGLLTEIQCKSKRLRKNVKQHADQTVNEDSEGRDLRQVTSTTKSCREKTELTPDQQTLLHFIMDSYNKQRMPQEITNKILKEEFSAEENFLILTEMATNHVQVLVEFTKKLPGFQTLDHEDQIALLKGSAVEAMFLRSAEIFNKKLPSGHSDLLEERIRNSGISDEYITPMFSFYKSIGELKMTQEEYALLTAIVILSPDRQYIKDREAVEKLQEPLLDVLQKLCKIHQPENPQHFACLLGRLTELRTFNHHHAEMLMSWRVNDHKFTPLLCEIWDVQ
Conditions: not given
In short, it runs like this:
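Co-activator recruitment to FXR was measured in living HEK293T cells, where interaction of the two fused partners restored an active fluorescent reporter. Signal gain after 8 h treatment was referenced to DMSO.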
Consider `CCC(C)(O)CCCC(C)C` (centres undefined), for which the molecule was called inactive.
The same measure, in the same setting: in the case of `CC12CCC(CC1)C(C)(C)O2` it was “inactive”; in that of `Nc1ccc(C(=O)O)cc1`, “inactive”; in that of `CCCCNS(=O)(=O)c1ccccc1`, “inactive”.
On the same count and under the same terms, in the case of `O=C(Nc1ccccc1)c1cc(Cl)ccc1O` it was “inactive”.
Consider `CCCCc1ccc(Cl)cc1`, for which the molecule was classed as inactive.

In the next assay the target is Retinoic acid receptor RXR-alpha (Homo sapiens) (UniProt P19793). As to the kind of experiment: OT_NURR1_NURR1RXRa_0480: Odyssey Thera (OT) 8-hour HEK293T Protein Complementation Assay for Nurr1/retinoid X receptor (RXR) (AID 2283385).
Sequence of Retinoic acid receptor RXR-alpha (Homo sapiens) (P19793 whole entry, looked up): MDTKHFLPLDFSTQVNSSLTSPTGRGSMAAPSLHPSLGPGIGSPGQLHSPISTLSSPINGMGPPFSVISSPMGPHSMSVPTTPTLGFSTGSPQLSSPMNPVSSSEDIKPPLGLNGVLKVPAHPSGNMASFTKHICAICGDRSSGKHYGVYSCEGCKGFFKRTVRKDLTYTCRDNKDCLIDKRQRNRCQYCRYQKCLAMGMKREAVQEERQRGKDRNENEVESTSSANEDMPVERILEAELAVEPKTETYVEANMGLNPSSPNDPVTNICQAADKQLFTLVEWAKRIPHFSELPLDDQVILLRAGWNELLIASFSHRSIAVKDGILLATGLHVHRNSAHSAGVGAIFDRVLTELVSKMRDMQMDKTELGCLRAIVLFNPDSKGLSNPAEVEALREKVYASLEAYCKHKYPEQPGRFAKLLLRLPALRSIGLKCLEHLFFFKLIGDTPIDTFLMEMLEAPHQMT
Conditions: not given
The gist of the method: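 Compounds are applied to HEK293T cells carrying Nurr1 and RXRα linked to reporter fragments. After 8 h, fluorescence intensity reports heterodimer formation, with DMSO as baseline.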
Turning to `CN(C)c1ccc2nc3ccc(=[N+](C)C)cc-3sc2c1`, the AC50 is 26.3 µM (active).
Take `C=C(C)C1CC=C(C)CC1` (centres undefined): the molecule was called inactive.
On the same count and under the same terms, in the case of `CCCCCCO` it was “inactive”.

A further assay shares this target. As to the kind of experiment: OT_NURR1_NURR1RXRa_1440: Odyssey Thera (OT) 24-hour HEK293T Protein Complementation Assay for Nurr1/retinoid X receptor (RXR) (AID 2283386).
Conditions: not given
The gist of the method: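 Measured as fluorescence from a reconstituted split reporter, this 24 h HEK293T complementation assay scores compound-induced gain of Nurr1/RXRα association relative to DMSO.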
For the molecule `O=C(O)/C=C/c1ccccc1`, the molecule was called inactive.
The same measure, in the same setting: in the case of `CCC(C)(O)CCCC(C)C` (centres undefined) it was “inactive”; in that of `CC1=CC=C(C(C)C)CC1`, “inactive”; in that of `CCCC=C(C=O)CC`, “inactive”.
On the same count and under the same terms, then `O=C(OCCc1ccccc1)c1ccccc1`, with “inactive”.
On the same count and under the same terms, in the case of `C[Si]1(C)O[Si](C)(C)O[Si](C)(C)O[Si](C)(C)O[Si](C)(C)O1` it was “inactive”; in that of `Fc1ccc(Br)cc1`, “inactive”.
Regarding `CCCCCCCO`, the molecule was classed as inactive.
For `O=C(Nc1ccccc1)c1cc(Cl)ccc1O`, the AC50 was 16.1 µM (active).
Take `O=C(O)CCC(=O)O`: the outcome was inactive.
In the case of `CN(C)c1ccc2nc3ccc(=[N+](C)C)cc-3sc2c1`, the AC50 is 15.3 µM (active).
For `CC1=NN(c2ccc(S(=O)(=O)O)cc2)C(=O)C1N=Nc1ccccc1` (centres undefined), the result was inactive.
Still for that read-out and setting: then `CCCCCC(=O)OCC`, with “inactive”.
The same measure, in the same setting: in the case of `CCCCNS(=O)(=O)c1ccc(C)cc1` it was “inactive”.
Regarding `C=C(C)C1CC=C(C)CC1` (centres undefined), the call was inactive.
On the same count and under the same terms, in the case of `COC(=O)c1ccccc1C` it was “inactive”.
On to `CCCCCCCCCC[N+](C)(CCCCCCCCCC)CCC[Si](OC)(OC)OC`, for which the AC50 was 11.6 µM (active).
`CCOC(=O)c1ccc(C)cc1`: the molecule was classed as inactive.
On the same count and under the same terms, in the case of `CC1(C)[C@@H]2CC[C@@]1(C)C(=O)C2` it was “inactive”.
The same measure, in the same setting: then `CCCCCCO`, with “inactive”.
The same measure, in the same setting: in the case of `C1CNCCN1` it was “inactive”.
Take `CCCCCC[C@@H](O)C/C=C\CCCCCCCC(=O)OCC(O)CO` (some centres undefined): the molecule was classed as inactive.
On the same count and under the same terms, in the case of `CCCCCCC=O` it was “inactive”; in that of `CC(C)(C)N`, “inactive”.
On the same count and under the same terms, then `CC(=O)c1ccccc1O`, with “inactive”; and `O=C(O)CC(C(=O)O)S(=O)(=O)O` (centres undefined), with “inactive”.

The next assay deals with Peroxisome proliferator-activated receptor gamma (Homo sapiens) (UniProt P37231). As to the kind of experiment: OT_PPARg_PPARgSRC1_0480: Odyssey Thera (OT) 8-hour Protein-Complementation Assay for Peroxisome Proliferator-activated Receptor Gamma / SRC-1 Co-activator (AID 2283387).
Sequence of Peroxisome proliferator-activated receptor gamma (Homo sapiens) (P37231 whole entry, looked up): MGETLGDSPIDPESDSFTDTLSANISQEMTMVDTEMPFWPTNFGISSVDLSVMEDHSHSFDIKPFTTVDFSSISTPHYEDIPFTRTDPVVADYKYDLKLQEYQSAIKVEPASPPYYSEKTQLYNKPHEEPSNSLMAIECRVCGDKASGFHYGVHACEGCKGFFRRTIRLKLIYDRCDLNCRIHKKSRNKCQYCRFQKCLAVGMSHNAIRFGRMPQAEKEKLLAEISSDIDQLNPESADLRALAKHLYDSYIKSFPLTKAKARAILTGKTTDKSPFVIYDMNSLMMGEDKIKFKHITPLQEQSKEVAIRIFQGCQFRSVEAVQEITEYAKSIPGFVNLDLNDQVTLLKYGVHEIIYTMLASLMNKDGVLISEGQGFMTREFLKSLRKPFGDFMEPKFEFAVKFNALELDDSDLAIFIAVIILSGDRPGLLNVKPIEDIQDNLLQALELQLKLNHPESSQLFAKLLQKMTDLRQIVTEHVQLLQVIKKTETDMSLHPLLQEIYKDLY
Conditions: not given
The gist of the method:
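HEK293T transiently transfected with PPARg and SRC-1 fused to Venus YFP fragments, compounds 8 h at 37C. Fixed, Draq5-stained cells imaged; nuclear/cytoplasmic 488 nm fluorescence ratio over at least 350 cells per image; gain fitted versus DMSO.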
`CCCCCCCCCCCC(=O)N(C)CC(=O)O`: the call was inactive.
`O=C(O)/C=C/c1ccccc1`: the molecule was called inactive.
Same read-out and setting: then `O=C(OCCc1ccccc1)c1ccccc1`, with “inactive”; and `C[Si]1(C)O[Si](C)(C)O[Si](C)(C)O[Si](C)(C)O[Si](C)(C)O1`, with “inactive”; and `CC12CCC(CC1)C(C)(C)O2`, with “inactive”.
As to `Fc1ccc(Br)cc1`, the outcome was inactive.
Still for that read-out and setting: in the case of `CCCCCCCO` it was “inactive”; in that of `Nc1ccc(C(=O)O)cc1`, “inactive”; in that of `CCCCNS(=O)(=O)c1ccccc1`, “inactive”.
Same read-out and setting: in the case of `O=C(Nc1ccccc1)c1cc(Cl)ccc1O` it was “inactive”.
As for `O=C(O)CCC(=O)O`, the result was inactive.
Consider `CN(C)c1ccc2nc3ccc(=[N+](C)C)cc-3sc2c1`, for which the AC50 was 31.1 µM (active).
As to `CC1=NN(c2ccc(S(=O)(=O)O)cc2)C(=O)C1N=Nc1ccccc1` (centres undefined), the molecule was called inactive.
On the same count and under the same terms, in the case of `CCCCCC(=O)OCC` it was “inactive”.
As for `CCCCNS(=O)(=O)c1ccc(C)cc1`, the molecule was called inactive.
Still for that read-out and setting: in the case of `O=C(Oc1ccccc1)c1ccccc1O` it was “inactive”; in that of `COC(=O)c1ccccc1C`, “inactive”.
On the same count and under the same terms, then `CC1=CCC2CC1C2(C)C` (centres undefined), with “inactive”; and `CCCCCCCCCC[N+](C)(CCCCCCCCCC)CCC[Si](OC)(OC)OC`, with “inactive”.
On the same count and under the same terms, in the case of `CCOC(=O)c1ccc(C)cc1` it was “inactive”; in that of `Oc1ccccc1Cc1ccccc1O`, “inactive”.
As to `CCCCCCO`, the result was inactive.
Still for that read-out and setting: in the case of `C1CNCCN1` it was “inactive”.
Same read-out and setting: in the case of `CCCCc1ccc(Cl)cc1` it was “inactive”; in that of `CCCCCC[C@@H](O)C/C=C\CCCCCCCC(=O)OCC(O)CO` (some centres undefined), “inactive”; in that of `CCCCCCC=O`, “inactive”.
On the same count and under the same terms, in the case of `CC(C)(C)N` it was “inactive”.
For `O=C(O)CC(C(=O)O)S(=O)(=O)O` (centres undefined), the outcome was inactive.

A further assay has the same target. As to the kind of experiment: OT_PPARg_PPARgSRC1_1440: Odyssey Thera (OT) 24-hour Protein-Complementation Assay for Peroxisome Proliferator-activated Receptor Gamma/ SRC-1 Co-activator (AID 2283388).
Conditions: not given
In short, it runs like this:
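HEK293T transiently transfected with PPARg/SRC-1 split-Venus YFP fusions 48 h before dosing, then treated 24 h at 37C. Fixed cells imaged; nuclear/cytoplasmic 488 nm fluorescence ratio, gain of signal versus DMSO.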
As to `O=C(O)/C=C/c1ccccc1`, the call was inactive.
On the same count and under the same terms, then `CCC(C)(O)CCCC(C)C` (centres undefined), with “inactive”; and `Fc1ccc(Br)cc1`, with “inactive”; and `CCCCCCCO`, with “inactive”.
As to `Nc1ccc(C(=O)O)cc1`, the molecule was called inactive.
`CCCCNS(=O)(=O)c1ccccc1`: the molecule was classed as inactive.
Still for that read-out and setting: then `O=C(Nc1ccccc1)c1cc(Cl)ccc1O`, with “inactive”.
Still for that read-out and setting: in the case of `O=C(O)CCC(=O)O` it was “inactive”; in that of `CC1=NN(c2ccc(S(=O)(=O)O)cc2)C(=O)C1N=Nc1ccccc1` (centres undefined), “inactive”.
Regarding `CCCCCC(=O)OCC`, the molecule was classed as inactive.
The same measure, in the same setting: then `CCCCNS(=O)(=O)c1ccc(C)cc1`, with “inactive”; and `O=C(Oc1ccccc1)c1ccccc1O`, with “inactive”.
In the case of `CCCCCCCCCC[N+](C)(CCCCCCCCCC)CCC[Si](OC)(OC)OC`, the molecule was called inactive.
With `Oc1ccccc1Cc1ccccc1O`, the molecule was classed as inactive.
Still for that read-out and setting: in the case of `C1CNCCN1` it was “inactive”; in that of `CCCCCC[C@@H](O)C/C=C\CCCCCCCC(=O)OCC(O)CO` (some centres undefined), “inactive”; in that of `CCCCCCC=O`, “inactive”.

Read-out in a further assay: not listed separately
As to the kind of experiment: CEETOX_H295R_11DCORT: CeeTox H295R High-throughput Steroidogenesis Assay for 11-Deoxycortisol (11DCORT) (AID 2283432; active means hit-call score of the fitted dose curve at least 0.9, where 1 is the maximum; inactive means score below 0.9). As to conditions: actives raise or lower the signal. The gist of the method:
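H295R cells prestimulated 48 h with 10 uM forskolin, then exposed 48 h to chemical in 0.1% DMSO. 11-Deoxycortisol in medium quantified by HPLC-MS/MS after MTBE extraction; bidirectional fit versus DMSO. MTT viability read in same wells.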
As to `CCOC(=O)C1=NN(c2ccc(Cl)cc2Cl)C(C)(C(=O)OCC)C1` (centres undefined), the molecule was classed as inactive.
Still for that read-out and setting: in the case of `CN(C)c1ccc2nc3ccc(=[N+](C)C)cc-3sc2c1` it was “inactive”; in that of `C=CC(=O)OCCCCCCOC(=O)C=C`, “inactive”.

Read-out in a further assay: not listed separately
As to the kind of experiment: CEETOX_H295R_OHPREG: CeeTox H295R High-throughput Steroidogenesis Assay for OH-Pregnenolone (OHPREG) (AID 2283434; active means hit-call score of the fitted dose curve at least 0.9, where 1 is the maximum; inactive means score below 0.9). As to conditions: actives raise or lower the signal. The gist of the method:
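Hormone levels in spent medium were measured by tandem mass spectrometry following liquid-liquid extraction. Cells (H295R) had been forskolin-stimulated (10 uM, 48 h) before a 48 h chemical exposure at 0.1% DMSO, with activity fitted in both directions against DMSO.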
In the case of `CCOC(=O)C1=NN(c2ccc(Cl)cc2Cl)C(C)(C(=O)OCC)C1` (centres undefined), the molecule was classed as inactive.
The same measure, in the same setting: then `CN(C)c1ccc2nc3ccc(=[N+](C)C)cc-3sc2c1`, with “inactive”; and `C=CC(=O)OCCCCCCOC(=O)C=C`, with “inactive”.

Read-out in a further assay: not listed separately
As to the kind of experiment: CEETOX_H295R_OHPROG: CeeTox H295R High-throughput Steroidogenesis Assay for OH-Progesterone (OHPROG) (AID 2283435; active means hit-call score of the fitted dose curve at least 0.9, where 1 is the maximum; inactive means score below 0.9). To be noted: actives raise or lower the signal. In short, it runs like this: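 Secreted 17alpha-hydroxyprogesterone is read by tandem MS from media of forskolin-primed H295R cells dosed with chemical for 48 h. Activity is fitted in both directions against DMSO baseline; cytotoxic concentrations are re-tested diluted.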
In the case of `CCOC(=O)C1=NN(c2ccc(Cl)cc2Cl)C(C)(C(=O)OCC)C1` (centres undefined), the molecule was called inactive.
As for `CN(C)c1ccc2nc3ccc(=[N+](C)C)cc-3sc2c1`, the molecule was called inactive.
`C=CC(=O)OCCCCCCOC(=O)C=C`: the molecule was classed as inactive.

The values above are taken from PubChem BioAssay (EPA / NIEHS).
